The panel holds about 79,000 compounds, 15% with a hit somewhere; the sample as a whole holds those more often. Values without a mark were called inactive. No stated cut-off is given here; in the data, active means growth inhibition above about 70%; inactive means the rest.
Assay: NCI Yeast Anticancer Drug Screen. Data for the cln2 rad14 strain (AID 165);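 further: 0% = growth equal to vehicle treated cultures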
Details: S. cerevisiae cln2 rad14 strain, at 50.0 µM, stronger effect = higher value
In short: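 Readout is yeast growth inhibition versus vehicle-treated controls, using a strain with cln2 and rad14 alterations exposed to compound.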
`CCOc1cccc(C=Nc2ccccc2SSc2ccccc2N=Cc2cccc(OCC)c2O)c1O` gave a growth inhibition of 2.85%. Molecule `c1csc(NC(Nc2nccs2)C23CC4CC(CC(C4)C2)C3)n1` has a growth inhibition of 20.6%. In the case of `O=C1C(Cc2ccc(O)cc2)NC(=S)N1c1ccccc1` (stereo not given), the growth inhibition is reported as -2.75%. Work on `CO/N=C1\C(O)CC2C(C)(CCC3C2(C)CCC2(C)C4CC(C)(C)CCC4(C)CCC32C)C1C` (stereo not given) yielded a growth inhibition of -14.1%. In the case of `CCOc1cn(C2OC(CO)C(O)C2O)c(=O)[nH]c1=O` (stereo not given), the growth inhibition is reported as 3.55%. `OCC1CCN(CCOCc2ccccc2)C1` (stereo not given) showed a growth inhibition of -32.5%. For `Cc1cc(C(C)(C)C)ccc1S(=O)(=O)/C=C/c1ccccc1`, the growth inhibition was 0.45%. `N#CC1C=CN(Cc2ccccc2)C=C1C(=O)c1ccccc1` (stereo not given) showed a growth inhibition of 2.55%. Molecule `CC1=NN(C(=O)c2ccc(Cl)cc2)C(=O)C1N=Nc1ccc(S(=O)(=O)Nc2ccccn2)cc1` (stereo not given) has a growth inhibition of 20.2%. For `CCCCCCCCCCCCCCCCOc1ccc(N)cc1`, the growth inhibition was -41.2%. `O=S1(=O)C2C=CC1CCCC2` showed a growth inhibition of -30.9%. Work on `Cn1ncc2c(N)nc(NCCO)nc21` yielded a growth inhibition of -19.1%. For `O=CC(O)C(O)C(O)C(O)COC1OC(CO)C(O)C(O)C1O` (stereo not given), the growth inhibition was 8%. Work on `CC(O)CNCC(C)(C)N` (stereo not given) yielded a growth inhibition of -7.5%. `CC(=O)OCC(OC(C)=O)C(OC(C)=O)C(/C=C/N=[N+]([O-])c1ccccc1)OC(C)=O` (stereo not given) showed a growth inhibition of 42.6%. Molecule `O=C(/C=C/c1ccco1)CCN1CCOCC1` has a growth inhibition of -44.1%. In the case of `CC1CC2C3(C1)CC(C(=O)OC3=O)C2(C)C` (stereo not given), the growth inhibition is reported as -37.4%. `CCOC(=O)c1ccc(-c2cccs2)[nH]1` showed a growth inhibition of -1.25%. `CS(=O)(=O)ON1C(=O)c2ccccc2C1=O` gave a growth inhibition of 6.5%. `O=C(Nc1cc(-c2ccccc2)[nH]n1)c1ccccc1Cl` gave a growth inhibition of 31.2%. `C1=CCc2cc3c(cc2=C1)C=c1ccccc1=3` gave a growth inhibition of -5.9%. `CCCNC(=O)Nc1ccc2c(c1)Cc1cc([N+](=O)[O-])ccc1-2` showed a growth inhibition of -42%. With `CCCCCC(=C/c1ccccc1)/C=N/N1CCN(/N=C/C(=C/c2ccccc2)CCCCC)CC1` the growth inhibition was 3.2%. With `CCc1cccc(CC)c1NC1=CC(=O)C(=O)c2ccccc21` the growth inhibition was 18.8%. `COc1ccc(CNc2ccccc2C(=O)O)cc1OC` showed a growth inhibition of 31.4%. For `Brc1nc(-[n+]2ccccc2)[n-]c1Br`, the growth inhibition was -60.5%. For `COC(=O)C(N)CSc1ccc([N+](=O)[O-])cc1[N+](=O)[O-]` (stereo not given), the growth inhibition was 25.1%. Work on `Oc1cc2cc(-c3ccccc3)[nH]c2c2ccccc12` yielded a growth inhibition of 18.8%. Molecule `CCCCS/C=C\C(=O)OCC` has a growth inhibition of -44%. For `CCOC(=O)c1c2cccccc-2nc1Nc1cccc2c(C)ccnc12`, the growth inhibition was 9.7%. `CC1=NN(C(=O)c2ccncc2)C(=O)C1N=Nc1ccc(F)cc1` (stereo not given) gave a growth inhibition of -5.2%. With `CCOC(=O)c1ccc(NC(=O)CCCCl)cc1` the growth inhibition was 8.55%. With `Cc1[nH]c(=O)[nH]c(=O)c1/C=C/C(=O)NC(CO)CS(=O)CS(C)=O` (stereo not given) the growth inhibition was 13.1%. Molecule `C[N+]12C=CC=C1C(N1CCCC1)c1sc(-c3ccc(Cl)cc3)cc12` (stereo not given) has a growth inhibition of 7.3%. `Cc1nc(N=C(N)N)nc2ccccc12` gave a growth inhibition of 16.8%. With `N#CCOS(=O)(=O)O` the growth inhibition was -6.7%. In the case of `Nc1ncccc1C(=O)O`, the growth inhibition is reported as -12.1%. For `CN(C)CCNC(=O)c1cccc2nc3c(C(=O)NCCN(C)C)cccc3nc12`, the growth inhibition was -33.7%. Molecule `COc1ccc2c(C(=O)O)cc3c4ccccc4ncc3c2c1` has a growth inhibition of 26.9%. `CC(C)COP(C)(=O)C(N)(C(F)(F)F)C(F)(F)F` (stereo not given) showed a growth inhibition of 25.8%.

Reference: PubChem BioAssay (NCI)
